Assay [1] has as its target human Retinoid X Receptor beta (RXRb), RXRB (gene 6257) (UniProt P28702). Nature of the assay: ATG_RXRb_TRANS: Attagene TRANS-FACTORIAL HepG2 Assay for human Retinoid X Receptor beta (RXRb) (AID 2283013; active = hit-call score of the fitted dose curve at least 0.9, where 1 is the maximum). The essentials: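 Multiplexed TRANS reporter assay in HepG2; 24 h dosing; reporter mRNA by RT-PCR/CE fluorescence; gain-of-signal relative to DMSO.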
Read-out in assay [2]: Interleukin-1 alpha (IL1a), IL1A (gene 3552)
As to the kind of experiment: BSK_BE3C_IL1a: BioMAP Diversity Plus: BE3C Assay for Interleukin-1 alpha (IL1a) Biomarker Activity (AID 2283016). As to conditions: primary human bronchial epithelial cells; actives raise or lower the signal. The essentials: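 Cultures of primary human bronchial epithelial cells receive test chemical. After 24 h, IL-1a is quantified by ELISA, while parallel wells are fixed in TCA and SRB-stained for total protein. Changes in either direction are fitted relative to DMSO.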

Read-out in assay [3]: Monocyte Chemoattractant Protein-1 (MCP1), CCL2 (gene 6347)
Nature of the assay: BSK_3C_MCP1: BioMAP Diversity Plus: 3C Assay for Monocyte Chemoattractant Protein-1 (MCP1) Biomarker Activity (AID 2283017). As to conditions: primary human endothelial cells (HUVEC); actives raise or lower the signal. The essentials: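 ELISA read-out of MCP-1 from human umbilical vein endothelial cell cultures harvested 24 h post-dosing. Gain or loss of signal was fitted relative to DMSO.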

Read-out in assay [4]: Monocyte Chemoattractant Protein-1 (MCP1), CCL2 (gene 6347)
Nature of the assay: BSK_4H_MCP1: BioMAP Diversity Plus: 4H Assay for Monocyte Chemoattractant Protein-1 (MCP1) Biomarker Activity (AID 2283018). As to conditions: primary human endothelial cells (HUVEC); actives raise or lower the signal. The essentials:
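Readout: MCP-1 ELISA on compound-treated HUVEC, sampled 24 h post-dosing. Baseline and negative control DMSO; bidirectional fit. Overt toxicity checked alongside by sulforhodamine B protein staining at time of biomarker measurement.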

Read-out in assay [5]: Human Leukocyte Antigen - DR isotype (HLADR), HLA-DRA (gene 3122)
As to the kind of experiment: BSK_3C_HLADR: BioMAP Diversity Plus: 3C Assay for Human Leukocyte Antigen - DR isotype (HLADR) Biomarker Activity (AID 2283019).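 Note: ELISA of cell-surface HLA-DR on HUVEC 24 h after dosing.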 The conditions noted are these: primary human endothelial cells (HUVEC); actives raise or lower the signal. Summed up:
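ELISA readout of surface HLA-DR on human umbilical vein endothelium, taken 24 h after chemical treatment. Gain- and loss-of-signal were both fitted relative to DMSO.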

Read-out in assay [6]: Interleukin-8 (IL8), CXCL8 (gene 3576)
Nature of the assay: BSK_3C_IL8: BioMAP Diversity Plus: 3C Assay for Interleukin-8 (IL8) Biomarker Activity (AID 2283020). The conditions noted are these: primary human endothelial cells (HUVEC); actives raise or lower the signal. The essentials:
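Human vascular endothelial cells (umbilical vein) in the 3C system; IL-8 level detected by ELISA at 24 h post-dose, with DMSO as baseline.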

Read-out in assay [7]: Monokine induced gamma interferon (MIG), CXCL9 (gene 4283)
Nature of the assay: BSK_3C_MIG: BioMAP Diversity Plus: 3C Assay for Monokine induced gamma interferon (MIG) Biomarker Activity (AID 2283021). As to conditions: primary human endothelial cells (HUVEC); actives raise or lower the signal. The essentials: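 After 24 h of treatment, human umbilical vein endothelial cultures (3C system) had their MIG biomarker level determined by ELISA, with DMSO serving as negative control.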

A short description of assay [8]: BSK_3C_SRB: Viability Assessment in the BioMAP Diversity Plus: 3C Assay (AID 2283023).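 Note: fitted both ways against DMSO so a hit may be signal rise or drop.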 The conditions noted are these: primary human endothelial cells (HUVEC). Summed up:
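Absorbance at 560 nm of sulforhodamine B-stained (0.1%) total protein served as a cytotoxicity readout in human umbilical vein endothelial cells, 24 h after chemical treatment. Signal was fitted bidirectionally relative to DMSO.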

Read-out in assay [9]: Matrix Metallopeptidase 1 (MMP1), MMP1 (gene 4312)
As to the kind of experiment: BSK_BE3C_MMP1: BioMAP Diversity Plus: BE3C Assay for Matrix Metallopeptidase 1 (MMP1) Biomarker Activity (AID 2283024). As to conditions: primary human bronchial epithelial cells; actives raise or lower the signal. The essentials:
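Dose cells, wait 24 h, run MMP1 ELISA; cells are human bronchial epithelial primaries. Both increases and decreases relative to DMSO counted.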

Read-out in assay [10]: Pselectin, SELP (gene 6403)
Nature of the assay: BSK_4H_Pselectin: BioMAP Diversity Plus: 4H Assay for Pselectin Biomarker Activity (AID 2283026). As to conditions: primary human endothelial cells (HUVEC); actives raise or lower the signal. The essentials:
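Human vascular endothelium from umbilical vein; P-selectin measured by ELISA at 24 h post-dose, with cytotoxicity checked by sulforhodamine B total-protein staining in parallel cultures (0.1% SRB after 10% TCA fixation, read at 560 nm).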

Assay [11] can be described thus: BSK_4H_SRB: Viability Assessment in the BioMAP Diversity Plus: 4H Assay (AID 2283027).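 Note: cells exposed to compound for 24 h before staining.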 As to conditions: primary human endothelial cells (HUVEC). The essentials: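 Human umbilical vein endothelial cells were dosed with chemical and, after 24 h, fixed with 10% TCA, stained with 0.1% sulforhodamine B, and read at 560 nm to give total protein as a cytotoxicity measure. Bidirectional fitting relative to DMSO control.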

A short description of assay [12]: BSK_BE3C_SRB: Viability Assessment in the BioMAP Diversity Plus: BE3C Assay (AID 2283028). The conditions noted are these: primary human bronchial epithelial cells. The essentials: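 Cells (human bronchial epithelial, primary) are treated with chemicals, and after 24 h the parallel cultures are fixed in 10% TCA. These are then stained with 0.1% SRB and read at 560 nm. Gain or loss of signal is fitted relative to DMSO.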

Read-out in assay [13]: Thrombomodulin, THBD (gene 7056)
Nature of the assay: BSK_3C_Thrombomodulin: BioMAP Diversity Plus: 3C Assay for Thrombomodulin Biomarker Activity (AID 2283029). As to conditions: primary human endothelial cells (HUVEC); actives raise or lower the signal. The essentials: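 Thrombomodulin ELISA, human primary HUVEC, 24 h post-dose; data fitted in both directions relative to DMSO.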

Read-out in assay [14]: Urokinase-type plasminogen activator receptor (uPAR), PLAUR (gene 5329)
As to the kind of experiment: BSK_4H_uPAR: BioMAP Diversity Plus: 4H Assay for Urokinase-type plasminogen activator receptor (uPAR) Biomarker Activity (AID 2283030). The conditions noted are these: primary human endothelial cells (HUVEC); actives raise or lower the signal. Summed up:
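Cell-surface uPAR ELISA signal, measured 24 h after dosing human umbilical vein endothelial cells, was analyzed with bidirectional fitting relative to DMSO. Parallel SRB staining of total protein tracked overt cytotoxicity.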

Assay [15] deals with human Vitamin D Receptor (VDR), VDR (gene 7421) (UniProt P11473). As to the kind of experiment: ATG_VDR_TRANS: Attagene TRANS-FACTORIAL HepG2 Assay for human Vitamin D Receptor (VDR) (AID 2283022; active = hit-call score of the fitted dose curve at least 0.9, where 1 is the maximum). Summed up:
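Steps: transfect HepG2 with GAL4-UAS-driven reporter constructs; dose compounds 24 h; isolate RNA, reverse-transcribe, PCR-amplify with 6-FAM-labelled primer extension and HpaI digestion; quantify fragments by capillary electrophoresis relative to DMSO.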

Read-out in assay [16]: E-selectin (Homo sapiens) (UniProt P16581)
Nature of the assay: BSK_3C_Eselectin: BioMAP Diversity Plus: 3C Assay for Eselectin Biomarker Activity (AID 2283015).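 Note: cell surface E-selectin protein quantified by ELISA 24 h after dosing.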 The conditions noted are these: primary human endothelial cells (HUVEC); actives raise or lower the signal. Summed up: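 ELISA read-out of E-selectin on endothelial monolayers after 24 h chemical treatment. Human umbilical vein primary cells served as the system, with DMSO defining baseline activity for bidirectional fitting.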

Assay [17] can be described thus: BSK_3C_Vis: BioMAP Diversity Plus: 3C Assay for Morphology Visualization (AID 2283025).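 Note: fitted both ways so gain or loss versus DMSO counts.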 As to conditions: primary human endothelial cells (HUVEC). Summed up: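 Endothelial cells from human umbilical vein were treated with test chemicals for 24 h and inspected by light microscopy for changes in cell conformation.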
Assay [18] concerns the target human Thyroid Receptor alpha (THRa1), THRA (gene 7067) (UniProt P10827). As to the kind of experiment: ATG_THRa1_TRANS: Attagene TRANS-FACTORIAL HepG2 Assay for human Thyroid Receptor alpha (THRa1) (AID 2283014; active = hit-call score of the fitted dose curve at least 0.9, where 1 is the maximum). The essentials: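 Reporter transcript induction, read by capillary electrophoresis of 6-FAM-labelled RT-PCR products, reflects activity of a transfected THRa1-Gal4 fusion in HepG2 liver cells. Cells were dosed for 24 h; activity was fitted in the positive direction against DMSO.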

Results filed as inconclusive are left out. Active and inactive are the calls of the source. Rule for the calls, unless noted: active = hit-call score of the fitted dose curve at least 0.9, where 1 is the maximum; inactive = score below 0.9.

human Retinoid X Receptor beta (RXRb), RXRB (gene 6257), sequence (P28702 whole entry, looked up): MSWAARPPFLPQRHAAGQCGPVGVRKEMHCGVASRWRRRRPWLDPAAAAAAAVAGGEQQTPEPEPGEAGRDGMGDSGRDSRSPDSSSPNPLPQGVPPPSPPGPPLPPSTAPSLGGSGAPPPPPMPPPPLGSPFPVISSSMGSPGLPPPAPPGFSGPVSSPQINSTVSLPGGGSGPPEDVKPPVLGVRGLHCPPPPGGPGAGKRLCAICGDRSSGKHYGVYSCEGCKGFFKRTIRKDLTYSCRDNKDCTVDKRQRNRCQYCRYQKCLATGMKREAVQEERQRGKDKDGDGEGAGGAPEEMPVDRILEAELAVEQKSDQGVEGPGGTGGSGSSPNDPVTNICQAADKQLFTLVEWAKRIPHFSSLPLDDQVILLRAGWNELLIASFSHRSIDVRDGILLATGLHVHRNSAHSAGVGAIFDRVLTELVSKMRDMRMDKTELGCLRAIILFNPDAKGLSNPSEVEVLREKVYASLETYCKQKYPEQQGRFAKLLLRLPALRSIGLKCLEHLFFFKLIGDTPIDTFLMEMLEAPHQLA
E-selectin (Homo sapiens), sequence (P16581 whole entry, looked up): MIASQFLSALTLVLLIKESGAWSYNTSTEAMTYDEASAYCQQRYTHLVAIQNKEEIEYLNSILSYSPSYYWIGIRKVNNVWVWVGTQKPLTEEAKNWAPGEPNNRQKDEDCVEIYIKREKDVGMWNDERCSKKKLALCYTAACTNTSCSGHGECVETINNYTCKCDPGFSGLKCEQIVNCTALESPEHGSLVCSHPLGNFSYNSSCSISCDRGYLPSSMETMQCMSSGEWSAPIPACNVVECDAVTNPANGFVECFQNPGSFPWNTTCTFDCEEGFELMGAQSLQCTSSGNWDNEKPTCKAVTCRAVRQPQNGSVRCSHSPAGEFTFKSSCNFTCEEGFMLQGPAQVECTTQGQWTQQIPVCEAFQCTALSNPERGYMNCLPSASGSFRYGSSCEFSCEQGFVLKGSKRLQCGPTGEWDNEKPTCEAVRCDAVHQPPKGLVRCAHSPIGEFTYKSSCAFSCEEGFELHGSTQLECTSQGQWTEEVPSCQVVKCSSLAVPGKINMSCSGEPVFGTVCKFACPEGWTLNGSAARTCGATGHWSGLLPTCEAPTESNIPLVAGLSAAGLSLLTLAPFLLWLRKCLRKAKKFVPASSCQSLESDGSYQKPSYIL
human Vitamin D Receptor (VDR), VDR (gene 7421), sequence (P11473 whole entry, looked up, the tested form may be a part): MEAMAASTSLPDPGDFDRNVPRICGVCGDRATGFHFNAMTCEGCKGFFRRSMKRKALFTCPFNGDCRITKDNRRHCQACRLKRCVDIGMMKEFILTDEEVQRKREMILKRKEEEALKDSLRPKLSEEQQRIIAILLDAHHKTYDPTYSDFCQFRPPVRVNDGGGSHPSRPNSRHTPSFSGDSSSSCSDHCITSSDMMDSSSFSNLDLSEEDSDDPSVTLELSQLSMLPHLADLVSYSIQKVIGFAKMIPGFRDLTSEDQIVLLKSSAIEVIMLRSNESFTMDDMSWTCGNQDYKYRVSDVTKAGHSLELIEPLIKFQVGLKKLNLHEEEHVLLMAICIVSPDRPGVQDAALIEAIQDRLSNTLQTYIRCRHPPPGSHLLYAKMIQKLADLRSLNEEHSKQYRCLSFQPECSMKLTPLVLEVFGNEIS
human Thyroid Receptor alpha (THRa1), THRA (gene 7067), sequence (P10827 whole entry, looked up, the tested form may be a part): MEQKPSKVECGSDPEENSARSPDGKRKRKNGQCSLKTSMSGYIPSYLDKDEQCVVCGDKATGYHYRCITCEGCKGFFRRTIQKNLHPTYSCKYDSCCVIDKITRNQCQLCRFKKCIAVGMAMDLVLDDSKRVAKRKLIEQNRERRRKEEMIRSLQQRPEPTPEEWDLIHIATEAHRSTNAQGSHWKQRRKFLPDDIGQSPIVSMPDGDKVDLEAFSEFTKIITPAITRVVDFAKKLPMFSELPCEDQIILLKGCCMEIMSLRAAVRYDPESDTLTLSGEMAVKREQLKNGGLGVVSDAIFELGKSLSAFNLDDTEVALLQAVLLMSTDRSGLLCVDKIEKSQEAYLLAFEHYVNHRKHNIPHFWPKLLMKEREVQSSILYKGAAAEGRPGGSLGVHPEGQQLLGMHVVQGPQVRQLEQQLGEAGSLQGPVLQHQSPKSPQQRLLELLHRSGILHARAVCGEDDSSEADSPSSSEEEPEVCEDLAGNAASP

Take `CC(C)(C)c1ccc(O)cc1`: the AC50 in [1] is 69.3 µM (active). Besides, the result in assay [2], in [3], in assay [4], in assay [5], in assay [6] and in [7] was inactive. The outcome in [8], in [9], in assay [10], in assay [11], in [12] and in [13] was inactive. Also, the result in assay [14] was inactive.
In the case of `OCC(F)(F)OC(F)(F)C(F)(F)OC(F)(F)CO`, the molecule was called inactive in assay [1], in assay [2], in assay [3], in [4], in assay [5] and in assay [6]. The result in [7], in [15], in [8], in assay [9], in [10] and in assay [11] was inactive. In addition, the result in assay [12], in [13] and in [14] was inactive.
`CCN(CC)c1ccccc1`: the result in assay [1], in assay [16], in [2], in assay [3], in [4] and in [5] was inactive. Moreover, the outcome in assay [6], in [7], in [15], in assay [8], in assay [9] and in [10] was inactive. Also, the result in assay [11], in assay [12], in assay [13] and in assay [14] was inactive.
On to `c1nc[nH]n1`, for which the molecule was classed as inactive in [1], in [2], in [3], in assay [4], in [5] and in [6]. Moreover, the outcome in [7], in [15], in assay [8], in assay [9], in assay [10] and in [11] was inactive. Further, the result in [12] and in assay [13] was inactive.
Turning to `CC(C)(C)N(NC(=O)c1ccc(Cl)cc1)C(=O)c1ccccc1`, the molecule was classed as inactive in assay [1] and in [15].
`CCOP(=S)(S)OCC`: the outcome in assay [2], in assay [3], in assay [4], in [5], in assay [6] and in assay [7] was inactive. The result in [8], in [9], in assay [17], in assay [10], in [11] and in assay [12] was inactive. The outcome in assay [13] and in assay [14] was inactive.
Consider `O=C(O)C(F)(F)OC(F)(F)C(F)(F)OC(F)(F)C(=O)O`, for which the molecule was classed as inactive in [1], in assay [16], in assay [2], in [3], in [4] and in assay [5]. The result in assay [6], in [7], in assay [15], in assay [8], in [9] and in assay [10] was inactive. Further, the outcome in assay [11], in [12] and in [13] was inactive.
Take `c1ccc2c(c1)sc1ccccc12`: the call in assay [18], in assay [2], in [3], in assay [4], in assay [5] and in [6] was inactive. Further, the result in assay [7], in assay [15], in assay [8], in assay [9], in assay [17] and in assay [10] was inactive. The result in assay [11], in assay [12] and in assay [13] was inactive.
`CCOP(=S)(Oc1ccc([N+](=O)[O-])cc1)c1ccccc1` (stereo not given): the half-maximal activity concentration (AC50) in assay [1] is 2.35 µM (active). In addition, the result in [2], in [3], in assay [4], in [5], in [6] and in [7] was inactive. Further, the result in assay [15], in assay [8], in [9], in assay [17], in assay [10] and in assay [11] was inactive. Besides, the result in assay [12] and in assay [13] was inactive.

Source of the values: PubChem BioAssay (EPA / NIEHS).
